According to PubChem BioAssay AID485297 (National Center for Advancing Translational Sciences (NCATS), 2010):
In all, about 320,000 compounds went through this assay and about 9,100 (2.8%) were called active. Where a call stands in place of a potency, no number is given. Not shown: some 3% with an inconclusive outcome. Calls come from the whole dose curve; as a rule, active = well fitted activation curve with a large enough effect; inconclusive = small, poorly fitted or top-dose-only effect; inactive = no such curve, though single readings can be large or run the other way. The full list was thinned out, with actives kept by preference.

assay: qHTS Assay for Rab9 Promoter Activators; details: Huh7 Rab9 promoter-luciferase reporter, luminescence, 24 h; series mostly up to 9.22 µM; note: nearly all actives have a fitted effect of over 60% in size
Outline: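 Huh7 cells stably carrying Rab9 promoter–luciferase reporter, plated 1500 cells/well, compound added after 2 h and incubated 24 h at 37 °C; luciferase luminescence then read after 10 min with detection reagent.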
Potency is the fitted concentration of half-maximal effect.

| SMILES | Potency |
| --- | --- |
| Cc1nonc1NC(=O)CSc1nc2ccccc2cc1C#N | inactive |
| O=C(CCNC(=O)c1ccc(Br)cc1)NCC(c1ccco1)N1CCCCC1 (stereo not given) | inactive |
| CCN(CC)S(=O)(=O)c1ccc(N2CCOCC2)c(NC(=O)c2ccc(=O)n(C)n2)c1 | inactive |
| COc1ccc(/C=C/c2noc(-c3ccccc3OC(C)=O)n2)cc1 | 2.24 µM (active) |
| O=C(CN(CC1CCCO1)C(=O)CNS(=O)(=O)c1ccc(F)cc1)NCc1ccco1 (stereo not given) | inactive |
| CCOc1ncccc1C(=O)OCC(=O)c1c[nH]c2ccccc12 | inactive |
| O=C(COC(=O)CNC(=O)c1ccccc1F)NCC(F)(F)F | inactive |
| O=C1CCN(C(=S)NCCc2ccccc2)CC1 | inactive |
| COCC1CCCN(Cc2nc(-c3ccc4c(c3)OCO4)no2)C1 (stereo not given) | 3.16 µM (active) |
| CCC1(C)CC(=O)NC1=O (stereo not given) | inactive |
| COc1ccc(NS(=O)(=O)c2cc(NC(=O)CC(=O)c3ccc([N+](=O)[O-])cc3)ccc2C)cc1 | inactive |
| O=C(CN1CCCCC1)Nc1ccccc1C(=O)NC1CC1 | inactive |
| CCN(CC(=O)Nc1cc(Cl)ccc1C)C(=O)CSCc1ccccc1 | inactive |
| N#Cc1ccccc1NC(=O)c1cccc(COc2ccc(Cl)cc2Cl)c1 | 0.447 µM (active) |
| O=C(Nc1ccccc1)c1ccccc1NC(=O)C(F)(F)F | inactive |
| O=C(c1ccc(F)cc1)N1CCC(n2nnc3ccccc32)CC1 | 1.12 µM (active) |
| CCN1/C(=C/c2ccc3ccc(C)cc3[n+]2CC)Sc2ccccc21 | inactive |
| COc1cc(C(=O)NNC(=O)CN2C(=O)NC3(CCCC3)C2=O)cc(OC)c1OC | inactive |
| CCN(CC)S(=O)(=O)c1ccc(CNC(=O)CN2C(=O)NC3(CCc4ccccc43)C2=O)cc1 (stereo not given) | inactive |
| CCCNS(=O)(=O)c1ccc(CCC(=O)NCc2cccnc2)cc1 | inactive |
| CCOc1ccc(C(=O)NCC(=O)N2CCN(c3ccc(C(F)(F)F)cn3)CC2)cc1 | inactive |
| COCc1nnc(NC(=O)c2ccc3c(c2)OCO3)s1 | 2.82 µM (active) |
| CC(C#N)(NC(=O)CN1CCN(S(=O)(=O)c2cc(C(F)(F)F)ccc2Cl)CC1)C1CC1 (stereo not given) | inactive |
| Cc1sc2ncnc(N3CCC(C(=O)Nc4ccc(F)cc4Cl)CC3)c2c1C | inactive |
| Cc1cc(O)ccc1-c1cnc2ccccc2n1 | inactive |
| O=C(CCSc1ccccc1)N1CCN(c2ccccc2F)CC1 | 3.55 µM (active) |
| Cc1ccc(CSc2ccc(S(=O)(=O)N3CCCCC3)cn2)cc1 | inactive |
| Cc1nc(-c2ccc(Cl)cc2)sc1C(=O)CBr | inactive |
| COCCCNc1nc2c(-c3cccc(C)c3)nnn2c2ccc(Cl)cc12 | inactive |
| COc1ccc([C@H]2CC(=O)C=C(c3ccc(OC(F)(F)F)cc3)C2)cc1OC | inactive |
